Pf growth 96h = P. falciparum growth inhibition at 96 hours; P. falciparum luciferase reporter growth, 96 h; Potency, µM (top dose mostly 28.7 µM), for the others: top-dose activity change, negative = inhibition, hits mostly inhibitors; 320,000 tested, 6.9% active; AID 504834
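P. falciparum expressing integrated firefly luciferase grown in erythrocytes (2% hematocrit, 0.05% parasitemia final) with compounds for 96 hours at 37 C, 5% CO2. Growth inhibition read as loss of luminescence after adding luciferase detection reagent.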
AMA1 RON2 block = AMA1-RON2 (P. falciparum) interaction inhibition | 360,000 tested, 0.2% active | Potency, µM (doses to about 58.2 µM), for inactives: at the highest dose activity change, negative = inhibition, actives largely listed as inhibitors | AlphaScreen AMA1-biotinylated RON2 peptide binding | AID 720542;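 further: 0% = vehicle wells and -100% = peptide control; nearly all actives have a fitted effect of over 45% in size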
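AMA1 (3D7) with his tag at 25 nM final met compounds first, then biotinylated RON2 peptide at 25 nM; detection used donor plus acceptor beads, 10 µg/mL apiece, read by AlphaScreen after 30 min at room temperature.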
Pf growth 48h = inhibits P. falciparum growth in the first generation, 48 h | P. falciparum luciferase growth in erythrocytes, 48 h | Potency, µM (doses to about 28.7 µM), inactives show at the top dose activity change, negative = inhibition, usual class: inhibitors | 310,000 tested, 5.9% active | AID 504832
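Growth was read as firefly luciferase luminescence after a 48 h, 37 C, 5% CO2 exposure of compounds to reporter-bearing P. falciparum cultures (0.1% parasitemia, 2% hematocrit final) in Albumax-supplemented RPMI 1640.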
HCV inhibitor = HCV inhibition; Huh7.5.1 HCVcc-Cre infection, luciferase reporter, 44 h; Potency, µM (doses to about 41.8 µM), without a hit: at the top dose activity change, negative = inhibition, actives largely listed as inhibitors; 340,000 tested, 3.4% active
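Cells (1,000/well) were plated 4 h before compound, then infected with HCVcc-Cre virus (~0.5 moi). After 44 h further culture, infection was read as luciferase luminescence following a 15 min substrate incubation at room temperature.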
An asterisk follows results filed as active; [ ] = remark or other dose. Sampled rows, rich in hits. Any-hit rate of the full collection: about 11%. The call rests on the fitted dose curve; in most records, active means well fitted curve in the direction sought with a large enough effect; inconclusive means small, poorly fitted or top-dose-only effect, or another doubt; inactive means no such curve, though single readings can be large; an effect the other way counts as inactive or inconclusive. Unless noted, on the % scale 0 is the no-effect control and ±100 the full control effect; potency means the concentration at half of the fitted maximal effect.

Screening COc1ccc(-c2ccc(OC)c([C@H]3[C@H]4C=CC[C@@H](C)[C@@H]4C(=O)N3Cc3ccccc3)c2)cc1C returned Pf growth 96h -15.8%, AMA1 RON2 block -7.1%, Pf growth 48h -27.5% and HCV inhibitor 2.5%.
For CC(C)N1C(=O)S/C(=C/c2ccc(Sc3nc4ccccc4[nH]3)o2)C1=O the results were Pf growth 96h inconclusive, AMA1 RON2 block -1.8%, Pf growth 48h inconclusive and HCV inhibitor 10µM*.
`CCCCn1c(N)c(N(CC(C)C)C(=O)CSCc2cccc(C)c2)c(=O)[nH]c1=O` gave Pf growth 96h inconclusive, AMA1 RON2 block -1.3%, Pf growth 48h inconclusive and HCV inhibitor 2.2%.
C#CCOCCOCCOCCNc1nc(N2CCN(C(=O)[C@H]([C@@H](C)CC)n3cc(CCCCN)nn3)CC2)nc(N2CCN(C(=O)[C@H]([C@@H](C)CC)n3cc(CCCN=C(N)N)nn3)CC2)n1 was read as Pf growth 96h 7.38µM*, AMA1 RON2 block -13.0%, Pf growth 48h inconclusive and HCV inhibitor 2.3%.
Screening COc1ccc(NS(=O)(=O)c2cccc(NC(=O)C3=NN(c4ccccc4)C(=O)CC3)c2)cc1 returned Pf growth 96h 7.38µM*, AMA1 RON2 block -13.4%, Pf growth 48h inconclusive and HCV inhibitor -13.9%.
CCCc1nnc(SCC(=O)Nc2nccs2)o1 was read as Pf growth 96h 8.5%, AMA1 RON2 block 102.5%, Pf growth 48h 9.28µM* and HCV inhibitor 3.9%.
Screening NC(=O)C1CCN(C(=O)CCC(=O)N2CCOc3ccc(Cl)cc32)CC1 returned Pf growth 96h inconclusive, AMA1 RON2 block -3.3%, Pf growth 48h 10.8% and HCV inhibitor 17.2%.
`O=C(c1ccc(Cl)c(S(=O)(=O)NCc2cccnc2)c1)N1CCCC1` gave Pf growth 96h 26.3%, AMA1 RON2 block 0.0%, Pf growth 48h 32.2% and HCV inhibitor 2.1%.
`CCOc1c2ccc(C(=O)NCCCCc3ccccc3)cc2nn1CC` gave Pf growth 96h -5.4%, AMA1 RON2 block 4.7%, Pf growth 48h -5.8% and HCV inhibitor 3.55µM*.
Cc1cccc(Nc2nc(N3CCOCC3)nc(N3CCOCC3)n2)c1 was read as Pf growth 96h -36.2%, AMA1 RON2 block 2.5%, Pf growth 48h inconclusive and HCV inhibitor inconclusive.
For O=C(Cc1nc2ccccc2[nH]1)c1ccc(Br)cc1 the results were Pf growth 96h 1.65µM*, AMA1 RON2 block 51.8%, Pf growth 48h inconclusive and HCV inhibitor -17.4%.
Nc1nc(Nc2ccccc2F)nc(N2CCCC2)c1[N+](=O)[O-] was read as Pf growth 96h 126.8%, AMA1 RON2 block -2.1%, Pf growth 48h 99.5% and HCV inhibitor 8.91µM*.
Screening Cc1ccc2nc(COc3ccc(Cl)cc3)cc(=O)n2c1 returned Pf growth 96h 248.1%, AMA1 RON2 block -9.4%, Pf growth 48h 270.3% and HCV inhibitor 3.7%.
`CC(C)=CCc1c(O)cc2oc3c(CC=C(C)C)c(O)c(O)c(CC=C(C)C)c3c(=O)c2c1O` gave Pf growth 96h 3.6%, AMA1 RON2 block 61.3%, Pf growth 48h 13.1µM* and HCV inhibitor inconclusive.
For Cc1cc(-c2nn(-c3ccccc3F)cc2CN2CCCC(CO)C2)c(C)s1 (stereo not drawn) the results were Pf growth 96h 2.33µM*, AMA1 RON2 block -4.1%, Pf growth 48h 22.0% and HCV inhibitor inconclusive.
CC1(C)Cc2c(C#N)c(SCC(=O)c3ccccc3)nc(N3CCOCC3)c2CS1 was read as Pf growth 96h inconclusive, AMA1 RON2 block -18.0%, Pf growth 48h 2.33µM* and HCV inhibitor inconclusive.
`COc1ccc(/C=C2\CC/C(=C\c3ccc(OC)c(OC)c3)C2=O)cc1OC` gave Pf growth 96h inconclusive, AMA1 RON2 block inconclusive, Pf growth 48h -12.5% and HCV inhibitor inconclusive.
O=C1C(=O)N(CCN2CCOCC2)C(c2ccccc2F)/C1=C(\O)c1ccc(S(=O)(=O)N2CCOCC2)cc1 (stereo not drawn) was read as Pf growth 96h -27.0%, AMA1 RON2 block -9.0%, Pf growth 48h 27.4% and HCV inhibitor 18.5%.
For CCOc1cc(N2CCOCC2)c(OCC)cc1NC(=O)CCS(=O)(=O)c1ccc(Cl)cc1 the results were Pf growth 96h 7.38µM*, AMA1 RON2 block -8.0%, Pf growth 48h inconclusive and HCV inhibitor inconclusive.
Screening Cc1ccccc1C(=O)Nc1ccc(S(=O)(=O)N2CCOCC2)cc1 returned Pf growth 96h 15.5%, AMA1 RON2 block -1.6%, Pf growth 48h -15.7% and HCV inhibitor inconclusive.
O=C1C(=O)N(CCN2CCOCC2)C(c2ccc(Cl)cc2)/C1=C(/O)c1ccc(S(=O)(=O)N2CCOCC2)cc1 (stereo not drawn) was read as Pf growth 96h 2.62µM*, AMA1 RON2 block 8.3%, Pf growth 48h -39.8% and HCV inhibitor 21.9%.
For Fc1ccccc1N1CCN(C2CCN(Cc3c[nH]c4ccccc34)CC2)CC1 the results were Pf growth 96h 3.7µM*, AMA1 RON2 block 23.9% and HCV inhibitor inconclusive.
Screening CS(=O)(=O)c1ccc(Cl)c(NC(=O)CSc2n[nH]c(-c3cccs3)n2)c1 returned Pf growth 96h 1.2%, AMA1 RON2 block -15.1%, Pf growth 48h -11.2% and HCV inhibitor 20.9%.
For CCN1CCN(CCNC(=O)c2ccc3c(c2)N(Cc2ccc(F)cc2)C(=O)/C(=C/c2ccccc2)S3)CC1 the results were Pf growth 96h 2.6%, AMA1 RON2 block inconclusive, Pf growth 48h 6.57µM* and HCV inhibitor inconclusive.
Screening CCCOC(=O)c1ccc(Oc2cn[nH]c2-c2ccc(OCC(=O)NN)cc2O)cc1 returned Pf growth 96h 9.28µM*, AMA1 RON2 block 87.9%, Pf growth 48h inconclusive and HCV inhibitor -10.7%.
For O=C(C[C@H]1C[C@H](C(=O)N2CCCCC2)[C@@]2(CCc3ccccc3)c3[nH]c4ccc(Cl)cc4c3CCN2C1=O)NCCCn1ccnc1 the results were AMA1 RON2 block 0.5% and HCV inhibitor 25.1µM*.
Screening CC1CCN(C(=O)CC#N)CC1 returned Pf growth 96h 18.9%, AMA1 RON2 block -2.9%, Pf growth 48h 0.9% and HCV inhibitor 5.4%.
Screening Cc1ccc(-c2nnc3n2N=C(c2ccccc2Br)CS3)cc1 returned Pf growth 96h -1.1%, AMA1 RON2 block -1.6%, Pf growth 48h 11.7µM* and HCV inhibitor inconclusive.
Screening CC(C)=N/N=C(/c1ccc([N+](=O)[O-])cc1)C12CN3CN(CN(C3)C1)C2 returned Pf growth 96h 13.1µM*, AMA1 RON2 block 7.8%, Pf growth 48h 0.0% and HCV inhibitor 4.9%.
Screening Cc1nc(N=C(N)N)nc2ccccc12 returned Pf growth 96h 5.6%, AMA1 RON2 block -6.7%, Pf growth 48h inconclusive and HCV inhibitor 14.1µM*.
`CCn1nnc2cc(C(=O)Nc3cc(Cl)ccc3C)ccc21` gave Pf growth 96h -12.1%, AMA1 RON2 block 0.1%, Pf growth 48h -6.1% and HCV inhibitor -18.9%.
O=C(COCc1ccccc1)N[C@@H]1c2ccccc2CC[C@H]1OCc1ccccc1 was read as AMA1 RON2 block -18.0% and HCV inhibitor inconclusive.
CC1CCCN(S(=O)(=O)c2ccc(C(=O)NC(C)c3ccccc3)cc2)C1 (stereo not drawn) was read as Pf growth 96h 1.9%, AMA1 RON2 block -23.4%, Pf growth 48h inconclusive and HCV inhibitor inconclusive.
`CC(OC(=O)CN1C(=O)c2ccccc2C1=O)C(=O)NC1(C#N)CCCCC1` (stereo not drawn) gave Pf growth 96h 33.2%, AMA1 RON2 block 10.6%, Pf growth 48h 11.6% and HCV inhibitor -1.7%.
